Screening data deposited in PubChem BioAssay by National Center for Advancing Translational Sciences (NCATS).
p53 reactivation – mutant p53 re-activation in reporter cells. H1299 p53-A138V BP100-luciferase reporter, luminescence, 24 h. Potency, µM (doses to about 92.2 µM), for inactives: at the top dose activity change, positive = activation, most hits filed as activators. actives 0.063% (n = 320,000); note: % of control where 0% means no effect; nearly all actives have a fitted effect of over 45% in size
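p53-null H1299 cells stably carrying temperature-sensitive p53-A138V and a BP100-luciferase reporter were pinned with compounds (4-point, 1:5 series) and held 24 hrs at 37 deg C. Luminescence was read 10 min after detection reagent.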
FLuc modulator – firefly luciferase modulation, counter-screen for miR-21 project; purified FLuc, Km substrates, luminescence inhibition; Potency, µM (highest dose often 57.5 µM), for inactives: top-dose activity change, negative = inhibition, usual class: inhibitors; actives 6.9% (n = 360,000); AID 588342;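 note: plate controls were vehicle for no effect and reference inhibitor for full effect; nearly all actives have a fitted effect of over 55% in size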
Target sequence (P08659 whole entry, looked up): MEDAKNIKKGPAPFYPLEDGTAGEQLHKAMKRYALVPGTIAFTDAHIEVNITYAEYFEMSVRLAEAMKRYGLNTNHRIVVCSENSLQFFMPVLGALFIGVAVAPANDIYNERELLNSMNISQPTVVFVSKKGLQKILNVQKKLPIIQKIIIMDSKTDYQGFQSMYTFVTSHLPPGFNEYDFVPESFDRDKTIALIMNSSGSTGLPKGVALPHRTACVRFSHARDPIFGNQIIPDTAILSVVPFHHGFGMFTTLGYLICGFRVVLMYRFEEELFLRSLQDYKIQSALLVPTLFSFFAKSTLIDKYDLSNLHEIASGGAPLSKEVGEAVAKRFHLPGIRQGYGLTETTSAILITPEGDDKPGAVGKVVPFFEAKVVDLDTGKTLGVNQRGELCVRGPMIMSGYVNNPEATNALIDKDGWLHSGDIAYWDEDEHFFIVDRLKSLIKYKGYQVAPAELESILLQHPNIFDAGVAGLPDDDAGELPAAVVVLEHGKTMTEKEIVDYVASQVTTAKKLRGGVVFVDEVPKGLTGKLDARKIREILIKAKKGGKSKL
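Biochemical qHTS of compounds, final roughly 60 µM downward over six points, against 10 nM purified firefly luciferase using Km concentrations of substrates (10 uM D-luciferin, 10 uM ATP) in Tris acetate pH 7.5 buffer; luminescence output.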
NPC1 promoter act – NPC1 promoter activation. Potency, µM (titrated, usually from 9.22 µM), inactives show at the highest dose activation, usual class: activators. actives 2.4% (n = 320,000). Huh7 NPC1 promoter luciferase reporter, 24 h. AID 485313; note: % of control where 0% means no effect; nearly all actives have a fitted effect of over 60% in size
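Stable NPC1-promoter luciferase Huh7 line; cpd (DMSO) 24 h, 37 °C, 5% CO2; Amplite luciferase reagent 10 min RT; luminescence readout. qHTS format.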
ELG1 genotoxic – genotoxicity induction in ELG1-luciferase HEK293T cells | actives 1.3% (n = 330,000) | Potency, µM (series often up to 46 µM), inactives show at the highest dose activity change, positive = activation, usual class: activators | HEK293T ELG1-luciferase reporter, luminescence, 16 h; note: % of control where 0% means no effect; nearly all actives have a fitted effect of over 60% in size
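DMSO vehicle served as control against compound-treated ELG1-luciferase HEK293T cells; exposure lasted 16 hr at 37 °C and 5% CO2, followed by ONE-Glo luminescence detection after 30 min.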
Rab9 prom act – activators of Rab9 promoter. actives 2.8% (n = 320,000). Huh7 Rab9 promoter-luciferase reporter, luminescence, 24 h. Potency, µM (highest dose often 9.22 µM), inactives show top-dose activation, negative = inhibition, actives largely listed as activators; note: % of control where 0% means no effect; nearly all actives have a fitted effect of over 60% in size
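Cell-based reporter: Huh7 stable for Rab9 promoter-driven luciferase, plated in reduced-serum medium with 10% FBS at 1500 cells/well, compound-treated 24 h at 37 °C, luminescence read after 10 min reagent.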
SMN2 splice enh – SMN2 splice variant enhancement. HEK293 SMN2-luciferase splicing reporter, luminescence, 30-36 h. Potency, µM (highest dose often 46.1 µM), without a hit: at the top dose activity change, positive = activation, most hits filed as activators. actives 2.8% (n = 210,000); note: % of control where 0% means no effect; nearly all actives have a fitted effect of over 55% in size
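qHTS luciferase splicing reporter: luminescence rises when SMN2 exon 7 is included in transfected HEK293 cells. Compound exposure lasted 30-36 h at 37C, with 4.5 mM final sodium butyrate as control, followed by a ONE-Glo read.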
Starred values were filed as active, the others as inactive; ? = inconclusive; . = no result shown; [ ] = another dose, or the depositor's remark. Rows were chosen to be rich in hits. Some 7.4% of all compounds tested hit in one or more screens of this group. Calls come from the whole dose curve; as a rule, active = well fitted curve in the direction sought with a large enough effect; inconclusive = small, poorly fitted or top-dose-only effect, or another doubt; inactive = no such curve, though single readings can be large; an effect the other way counts as inactive or inconclusive. Potency is the fitted concentration of half-maximal effect.

SMILES	p53 reactivation	FLuc modulator	NPC1 promoter act	ELG1 genotoxic	Rab9 prom act	SMN2 splice enh
CN(C(=O)CSc1ncnc2ccccc12)C1CCCCC1	?	15µM*	?	?	3.5µM*	.
CCOc1ccc(CNC(=O)c2ccc3c(c2)c(C)c(C)n3Cc2ccccc2)cc1OC	.	4%	.	.	.	.
O=C(O)/C=C/c1ccc(S(=O)(=O)Nc2ccccc2C(=O)Nc2ccc(F)cc2)cc1	-2%	12µM*	-1%	8%	2%	.
COc1cc(NC(=O)Nc2c[nH]c(=O)[nH]c2=O)cc(OC)c1OC	.	5%	.	.	.	.
O=C(Nc1ccc(CN2CCCCC2)cc1)c1sc2ccccc2c1Cl	2%	13µM*	25%	13%	15%	.
CC(C)CC(=O)/C=C/n1c(=S)oc2ccccc21	2%	0.95µM*	-32%	-16%	-46%	-68%
O=C(Nc1ccccc1)OCCCc1ccccc1	?	19µM*	?	-27%	?	?
COc1ccc(/C=C/C(=O)OC(C)CN2CCCCC2)cc1 (centres undefined)	.	5%	0%	3%	-1%	.
COc1ccc(/C=C2\SC(=S)N(C(C(=O)O)c3ccccc3)C2=O)c(OC)c1 (centres undefined)	4%	24µM*	-4%	1%	-13%	.
O=C(c1cc2c(ccc3ccccc32)o1)N1CCCCC1	?	2.1µM*	1.3µM*	?	0.89µM*	.
O=[N+]([O-])c1ccc(O)c(C=Nc2ccc3nc(-c4ccccc4)[nH]c3c2)c1	?	5.4µM*	?	?	3.2µM*	10%[1.84 µM]
CCCCOc1ccc(C(=O)Nc2ccc(N3CCN(C)CC3)cc2)cc1	-4%	-12%	-3%	5%	-4%	12%
CN(C)S(=O)(=O)N1CCc2ccc(NC(=O)c3ccccc3Cl)cc2C1	.	11µM*	15%	4%	17%	.
CCN(C(=O)COC(=O)/C=C/c1cccc([N+](=O)[O-])c1)c1c(N)n(Cc2ccccc2)c(=O)[nH]c1=O	?	-5%	1%	2%	2%	.
CC(C)(C)NC(=O)/C=C/c1cccs1	-1%	-3%	10%	-4%	2%	-1%
N#C/C(=C\c1ccccc1)c1nc2ncccc2[nH]1	9%	13µM*	-3%	4%	5%	2%
Fc1cccc(CSc2ccc(-c3ccc4c(c3)OCO4)nn2)c1	?	11µM*	12%	26%	17%	?
N#Cc1ccc(CNC(=O)N2CCOCC2)cc1	11%	-1%	-3%	0%	.	.
COc1cccc(/C=N/n2c(C)nc3ccccc32)c1OC	3%	?	0%	-3%	-3%	-48%
O=C(c1cc(-c2ccncc2)nc2ccccc12)N1CCOCC1	-11%	-1%	-9%	-4%	3%	.
O=C(Cc1sc(Nc2ccccc2)nc1-c1ccccc1)NCc1ccccc1	40µM*	?	-3%	-13%	11%	.
CC(C)c1ccc2[nH]c3nc(SCC(=O)N4CCOCC4)nnc3c2c1	25%	6.7µM*	-1%	-7%	4%	?
Cc1ccc(-n2nc3ccc(NC(=O)c4ccc5c(c4)OCO5)cc3n2)cc1	9%	-1%	0%	1%	7%	-13%
Cc1cc(OCC(F)(F)C(F)(F)C(F)(F)C(F)F)nc(N)n1	10%	17µM*	-5%	5%	-5%	5%
O=C(CCc1nnc(-c2ccc3c(c2)OCO3)o1)NC(c1ccccn1)C(F)(F)F (centres undefined)	9%	-18%	18%	18%	27%	.
SMILES	p53 reactivation	FLuc modulator	NPC1 promoter act	ELG1 genotoxic	Rab9 prom act	SMN2 splice enh
O=C1OC(Nc2nc3ccccc3s2)c2ccccc21 (centres undefined)	15%	11µM*	-4%	0%	7%	-16%
O=C[C@@H]1CCCN1C(=O)[C@@H]1CCCN1C(=O)OCc1ccccc1	.	.	.	.	.	0%
O=C(COC(=O)c1ccco1)Nc1nc2ccccc2s1	9%	?	-4%	10%	2%	9%
CN(c1ccc(O)cc1)c1nc(-c2cccs2)cs1	-5%	-1%	-4%	-3%	-4%	.
CCCN1CCN(CCCNC(=O)c2ccc3c(c2)sc2nc(-c4ccc(OCC)cc4)cn23)CC1	.	11µM*	.	.	.	-94%
Cc1ccc(C(=O)Nc2nc(-c3cccnc3)cs2)o1	?	21µM*	19%	1%	21%	16%
Cc1cc(N2CCN(C)CC2)nc2ccc(NC(=O)Nc3ccccc3)cc12	.	4.8µM*	.	.	.	.
Cc1ccc(C(=O)NCC(c2ccc3c(c2)OCO3)N2CCOCC2)cc1C (centres undefined)	.	-6%	.	.	.	.
COc1cc(/C=N/NC(=O)c2cc(-c3ccccc3)nc3ccccc23)cc(OC)c1O	.	24µM*	-5%	-3%	2%	.
COc1ccc(-c2ccc(SCC(=O)NC3CCCCC3)nn2)cc1	24%	1.7µM*	?	?	2.2µM*	.
COc1ccc([C@H]2CC(=O)C=C(c3cccc(OCc4ccccc4)c3)C2)cc1	5%	1%	0%	-3%	-1%	.
C=CCc1c(Cl)nc(C)nc1NCc1ccccc1	-31%	1%	-1%	-7%	0%	.
Cc1cc2nn(-c3ccc(Cl)cc3)nc2cc1N	20%	0.34µM*	?	?	22%	.
CCOc1ccc(NC(=O)Cn2c(=O)oc3cc(S(=O)(=O)NC4CCCC4)ccc32)cc1	.	?	.	.	.	-22%
Cc1ccc(C(=O)Nc2nnc(S(=O)(=O)N(C)Cc3ccc(F)cc3)s2)cc1	.	-18%	.	.	.	.
COc1ccc(-c2noc(CSc3nc4ccccc4[nH]3)n2)cc1OC	.	0%	.	.	.	-51%
CCCOc1cccc(C(=O)N/N=C/c2ccoc2)c1	?	13µM*	6%	?	23%	.
CCOc1ccc(OCCN2C(=O)c3ccccc3C2=O)cc1	6%	-15%	-2%	-12%	-4%	.
N#Cc1nc(-c2cccs2)oc1NCC1CCCO1 (centres undefined)	19%	-14%	1%	6%	-1%	16%
CCOc1cc(CNC(=O)c2ccc3nc(CCc4ccccc4)oc3c2)ccc1OC	.	-11%	.	.	.	.
Cc1cc(N2CCN(c3ccccc3)CC2)nc2ccccc12	.	15µM*	11%	4%	14%	.
CCOC(=O)C1(Cc2cccc(OC)c2)CCCN(C(=O)c2cc(CC(C)C)[nH]n2)C1 (centres undefined)	21%	21µM*	?	?	3.5µM*	.
Cc1ccc(OCC(=O)OCC(=O)N2c3ccccc3CC2C)cc1C (centres undefined)	2%	0%	-1%	-1%	-6%	.
Cc1ccc(-n2c(SCn3nnc4ccccc4c3=O)nnc2-c2cccnc2)c(C)c1	-10%	1%	8%	-6%	-2%	-1%
Cc1ccc(C(=O)NC(C)c2ccc(-n3ccnc3)cc2)o1 (centres undefined)	1%	8%	3%	-5%	8%	.
